# Test results as given in PubChem BioAssay.
# Calls of active or inactive are those of the source.
# Columns and labels:
# [1] = system: PRMT1 (protein arginine N-methyltransferase 1); experiment: PRMT1 binders on small-molecule microarrays, primary screen, biochemical, small-molecule microarray, 635 nm fluorescence (AID 1088); settings: small-molecule microarray binding, higher = more signal;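 also: binding of Prmt1 protein to compounds spotted on small-molecule microarray slides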
# [2] = yeast growth modulation, basal conditions, primary screen, YJM789 clinical isolate, OD600, 24 h (AID 1089);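 also: growth of clinical yeast isolate S. cerevisiae YJM 789 seeded 1000 cells per well; test concentration not given here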; settings: S. cerevisiae YJM789 growth, higher = more signal, called active from +8 up or from −8 down
# [3] = fission yeast growth modulation, primary screen, strain 972, OD600, 24 h, no modulator (AID 1090);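 also: basal condition with compound alone and no growth modifier present; test concentration not given here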; settings: S. pombe 972 growth, higher = more signal, called active from +8 up or from −8 down
# [4] = S. cerevisiae growth modulation with rapamycin, primary screen, strain BY4716, OD600, 96 h (AID 1091); settings: higher = more signal, called active from +8 up or from −8 down; also: test concentration not given here
# [5] = target: Torsin-1A-interacting protein 2 (Homo sapiens) (UniProt Q8NFQ8); experiment: LULL1 binders on small-molecule microarray, primary screen, cell lysate, human LULL1 lysate, 635/667 nm fluorescence (AID 1092); settings: hLULL1 lysate binding, 635 nm fluorescence, higher = more signal;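 also: probe is lysate of COS7 cells overexpressing human LULL1; score merges per-feature 667 nm fluorescence with signal-to-noise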
# Chain of Torsin-1A-interacting protein 2 (Homo sapiens) (Q8NFQ8 whole entry, looked up): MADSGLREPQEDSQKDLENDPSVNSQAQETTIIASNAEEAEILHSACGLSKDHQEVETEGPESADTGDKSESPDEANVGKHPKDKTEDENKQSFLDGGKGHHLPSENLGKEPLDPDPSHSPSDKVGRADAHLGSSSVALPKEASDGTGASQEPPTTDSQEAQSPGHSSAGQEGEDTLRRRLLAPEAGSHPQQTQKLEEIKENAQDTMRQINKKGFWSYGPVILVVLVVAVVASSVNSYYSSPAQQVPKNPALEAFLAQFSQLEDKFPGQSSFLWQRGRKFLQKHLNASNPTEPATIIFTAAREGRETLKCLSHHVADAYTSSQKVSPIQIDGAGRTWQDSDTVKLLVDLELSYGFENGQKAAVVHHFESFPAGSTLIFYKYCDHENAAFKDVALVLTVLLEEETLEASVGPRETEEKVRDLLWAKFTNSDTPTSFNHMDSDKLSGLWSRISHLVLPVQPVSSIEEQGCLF
# [6] = E. coli growth modulation, two-sided OD650, primary screen, E. coli filamentation project, strain DRC41, 24 h (AID 1093); settings: OD650, 24 h, higher = more signal, called active from +8 up or from −8 down;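 also: MC1000 strain lacking acrAB efflux and sulA so SOS filamentation is blocked; test concentration not given here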
# [7] = small-molecule microarray binders of probe aLefty2, primary screen, biochemical, biotinylated probe, 635/667 nm fluorescence (AID 1094); settings: higher = more signal;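 also: score merges spot fluorescence near 667 nm with spot signal-to-noise ratio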
# [8] = system: Noggin (protein binding on small-molecule microarray); experiment: Noggin binders on small-molecule microarray, primary screen, biochemical, 635/667 nm fluorescence (AID 1095); settings: 635 nm fluorescence, higher = more signal;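 also: score merges 667 nm feature fluorescence with signal to noise over triplicate slides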
# [9] = target: Neurogenic locus notch homolog protein 3 (Homo sapiens) (UniProt Q9UM47); experiment: NOTCH3 binders on small-molecule microarray, primary screen, biochemical, 635/667 nm fluorescence (AID 1096); settings: NOTCH3 binding, 635 nm fluorescence, higher = more signal
# Chain of Neurogenic locus notch homolog protein 3 (Homo sapiens) (Q9UM47 whole entry, looked up): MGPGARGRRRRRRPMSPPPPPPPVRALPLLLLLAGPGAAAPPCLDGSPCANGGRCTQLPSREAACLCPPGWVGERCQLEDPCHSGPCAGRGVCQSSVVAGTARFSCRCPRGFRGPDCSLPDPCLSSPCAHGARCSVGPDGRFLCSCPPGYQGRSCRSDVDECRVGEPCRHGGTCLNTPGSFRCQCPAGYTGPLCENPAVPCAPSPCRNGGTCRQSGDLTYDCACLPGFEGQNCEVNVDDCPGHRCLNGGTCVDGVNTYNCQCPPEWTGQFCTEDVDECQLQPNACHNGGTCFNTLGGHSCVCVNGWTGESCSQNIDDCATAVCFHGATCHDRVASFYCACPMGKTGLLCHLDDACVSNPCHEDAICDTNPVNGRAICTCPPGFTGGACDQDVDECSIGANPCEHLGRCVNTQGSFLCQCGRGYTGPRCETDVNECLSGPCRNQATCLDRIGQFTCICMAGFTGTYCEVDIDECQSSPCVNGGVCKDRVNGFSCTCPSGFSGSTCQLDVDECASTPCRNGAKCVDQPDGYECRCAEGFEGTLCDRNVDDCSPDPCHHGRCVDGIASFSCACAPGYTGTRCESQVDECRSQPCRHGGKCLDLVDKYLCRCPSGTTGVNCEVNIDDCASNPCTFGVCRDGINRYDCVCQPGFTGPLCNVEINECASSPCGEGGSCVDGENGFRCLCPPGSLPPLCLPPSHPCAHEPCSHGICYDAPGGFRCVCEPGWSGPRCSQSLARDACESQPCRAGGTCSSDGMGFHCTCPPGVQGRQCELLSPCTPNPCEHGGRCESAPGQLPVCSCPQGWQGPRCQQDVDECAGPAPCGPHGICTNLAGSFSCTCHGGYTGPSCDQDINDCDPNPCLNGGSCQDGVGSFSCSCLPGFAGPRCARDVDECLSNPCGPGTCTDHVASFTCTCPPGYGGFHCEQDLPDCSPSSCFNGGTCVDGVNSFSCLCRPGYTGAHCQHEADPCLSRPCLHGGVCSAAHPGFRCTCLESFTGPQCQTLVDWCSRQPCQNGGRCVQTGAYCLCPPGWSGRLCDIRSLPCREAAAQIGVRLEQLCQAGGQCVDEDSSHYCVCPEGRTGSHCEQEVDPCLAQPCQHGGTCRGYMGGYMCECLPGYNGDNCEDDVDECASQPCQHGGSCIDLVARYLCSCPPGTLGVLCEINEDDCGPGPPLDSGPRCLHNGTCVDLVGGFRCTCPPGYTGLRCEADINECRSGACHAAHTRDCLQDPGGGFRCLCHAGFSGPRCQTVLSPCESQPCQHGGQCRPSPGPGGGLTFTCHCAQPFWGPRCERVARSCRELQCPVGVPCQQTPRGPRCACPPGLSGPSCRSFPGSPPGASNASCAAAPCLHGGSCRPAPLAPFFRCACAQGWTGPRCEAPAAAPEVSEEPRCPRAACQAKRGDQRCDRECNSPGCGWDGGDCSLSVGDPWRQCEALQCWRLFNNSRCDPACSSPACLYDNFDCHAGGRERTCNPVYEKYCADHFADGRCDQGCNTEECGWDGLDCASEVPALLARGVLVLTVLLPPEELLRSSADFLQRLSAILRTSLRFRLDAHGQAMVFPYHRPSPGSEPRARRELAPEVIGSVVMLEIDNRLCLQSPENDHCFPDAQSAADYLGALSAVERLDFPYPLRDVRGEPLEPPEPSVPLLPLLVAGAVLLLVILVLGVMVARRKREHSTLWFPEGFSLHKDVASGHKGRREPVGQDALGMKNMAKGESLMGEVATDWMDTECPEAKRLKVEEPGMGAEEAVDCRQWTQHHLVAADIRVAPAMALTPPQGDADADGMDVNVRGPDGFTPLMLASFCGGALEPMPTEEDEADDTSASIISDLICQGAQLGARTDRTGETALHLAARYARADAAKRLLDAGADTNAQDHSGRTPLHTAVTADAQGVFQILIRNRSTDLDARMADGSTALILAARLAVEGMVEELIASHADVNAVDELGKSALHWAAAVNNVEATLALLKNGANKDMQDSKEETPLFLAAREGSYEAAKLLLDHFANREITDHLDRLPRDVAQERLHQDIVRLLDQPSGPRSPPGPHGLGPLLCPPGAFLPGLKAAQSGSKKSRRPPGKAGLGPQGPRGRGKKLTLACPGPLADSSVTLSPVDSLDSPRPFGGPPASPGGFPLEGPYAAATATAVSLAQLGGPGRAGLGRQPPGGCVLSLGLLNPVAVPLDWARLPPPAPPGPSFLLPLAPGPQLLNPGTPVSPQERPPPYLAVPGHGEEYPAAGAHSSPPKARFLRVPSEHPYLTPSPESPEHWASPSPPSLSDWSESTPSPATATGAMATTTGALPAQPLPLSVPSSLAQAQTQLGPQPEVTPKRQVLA
# [10] = small-molecule microarray binders of probe aEGFR, primary screen, biochemical, biotinylated probe, 635/667 nm fluorescence (AID 1097); settings: higher = more signal;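 also: probe is a biotinylated anti-EGFR antibody binding compounds printed on slides; score combines fluorescence near 667 nm and signal to noise of each spot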
# [11] = system: Plasmodium falciparum Sir2 (PF13_0152, Sir2A); experiment: pfSir2 binders on small-molecule microarrays, primary screen, biochemical, small-molecule microarray, 635 nm fluorescence (AID 1098); settings: small-molecule microarray binding, fluorescence 635 nm; higher = more signal;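 also: score merges spot fluorescence intensity with its signal-to-noise ratio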
# [12] = small-molecule microarray binders of probe aDKK1, primary screen, biochemical, biotinylated probe, 635/667 nm fluorescence (AID 1099); settings: higher = more signal;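 also: score merges 667nm spot fluorescence with signal to noise across triplicate slides; reference of the scale not given here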
# [13] = small-molecule microarray binders of probe aCHRDL2, primary screen, biochemical, biotinylated probe, 635/667 nm fluorescence (AID 1100); settings: higher = more signal
# [14] = splicing luciferase reporter signal modulators, primary screen, spliceosome inhibition project, cell-based, HEK293, splice +/- reporter (AID 1101); settings: luminescence, 24 h, higher = more signal, called active from +8 up or from −8 down;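 also: HEK293 cells carrying a splicing-competent luciferase reporter gene; test concentration not given here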
# [15] = target: Fibroblast growth factor 10 (Homo sapiens) (UniProt O15520); experiment: FGF10 binders on small-molecule microarrays, primary screen, biochemical, small-molecule microarray, 635 nm fluorescence (AID 1102); settings: FGF10 binding, fluorescence 635 nm, higher = more signal
# Chain of Fibroblast growth factor 10 (Homo sapiens) (O15520 whole entry, looked up): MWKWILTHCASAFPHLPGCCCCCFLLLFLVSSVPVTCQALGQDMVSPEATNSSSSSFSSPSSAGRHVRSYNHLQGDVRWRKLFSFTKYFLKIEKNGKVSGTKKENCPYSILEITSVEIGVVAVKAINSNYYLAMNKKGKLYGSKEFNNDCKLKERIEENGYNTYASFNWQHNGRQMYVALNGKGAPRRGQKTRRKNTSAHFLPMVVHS
# [16] = system: glycogen synthase kinase-3 (GSK3A per assay name; protocol says GSK3B); experiment: GSK3 binders on small-molecule microarrays, primary screen, biochemical, small-molecule microarray, 635 nm fluorescence, GSK3A (AID 1103); settings: small-molecule microarray binding, fluorescence 635 nm; higher = more signal; also: the record names both GSK3A and GSK3B
# [17] = target: Epidermal growth factor receptor (Homo sapiens) (UniProt P00533); experiment: EGFR binders on small-molecule microarrays, primary screen, biochemical, small-molecule microarray, 635 nm fluorescence (AID 1104); settings: EGFR binding, higher = more signal;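 also: score merges 667 nm emission intensity with spot signal to noise over triplicate slides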
# Chain of Epidermal growth factor receptor (Homo sapiens) (P00533 whole entry, looked up): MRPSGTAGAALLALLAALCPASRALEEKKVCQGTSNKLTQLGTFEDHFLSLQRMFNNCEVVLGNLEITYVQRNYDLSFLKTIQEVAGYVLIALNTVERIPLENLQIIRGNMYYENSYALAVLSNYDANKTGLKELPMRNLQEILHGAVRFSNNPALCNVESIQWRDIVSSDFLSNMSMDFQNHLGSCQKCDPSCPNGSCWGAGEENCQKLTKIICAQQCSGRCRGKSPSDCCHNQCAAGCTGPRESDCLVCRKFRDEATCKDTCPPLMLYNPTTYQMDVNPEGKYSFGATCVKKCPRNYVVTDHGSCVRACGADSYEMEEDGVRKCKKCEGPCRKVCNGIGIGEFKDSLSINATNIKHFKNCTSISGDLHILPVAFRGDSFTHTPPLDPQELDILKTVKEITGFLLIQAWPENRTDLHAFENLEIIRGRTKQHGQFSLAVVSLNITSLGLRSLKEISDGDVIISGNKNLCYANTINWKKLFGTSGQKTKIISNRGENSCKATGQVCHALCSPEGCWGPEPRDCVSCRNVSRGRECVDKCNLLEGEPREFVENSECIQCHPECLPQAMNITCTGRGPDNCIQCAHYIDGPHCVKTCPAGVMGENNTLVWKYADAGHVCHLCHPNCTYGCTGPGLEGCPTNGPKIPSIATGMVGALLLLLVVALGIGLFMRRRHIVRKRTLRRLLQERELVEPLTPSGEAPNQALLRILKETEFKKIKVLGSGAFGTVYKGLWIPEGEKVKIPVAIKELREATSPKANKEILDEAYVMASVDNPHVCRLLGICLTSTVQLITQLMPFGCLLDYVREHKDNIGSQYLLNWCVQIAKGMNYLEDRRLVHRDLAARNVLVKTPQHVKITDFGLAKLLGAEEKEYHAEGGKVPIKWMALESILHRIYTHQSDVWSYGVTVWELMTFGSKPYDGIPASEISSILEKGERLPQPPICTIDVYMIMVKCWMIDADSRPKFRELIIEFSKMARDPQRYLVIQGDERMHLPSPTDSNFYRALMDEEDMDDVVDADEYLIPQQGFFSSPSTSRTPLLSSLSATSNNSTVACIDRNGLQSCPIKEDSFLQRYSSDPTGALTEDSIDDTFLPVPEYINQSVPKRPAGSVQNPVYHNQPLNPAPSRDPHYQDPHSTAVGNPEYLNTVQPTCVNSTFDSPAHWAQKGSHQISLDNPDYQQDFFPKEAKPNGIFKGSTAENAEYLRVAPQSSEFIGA
# [18] = target: Follistatin-related protein 3 (Homo sapiens) (UniProt O95633); experiment: FSTL3 binders on small-molecule microarrays, primary screen, biochemical, small-molecule microarray, 635 nm fluorescence (AID 1105); settings: FSTL3 binding, higher = more signal;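 also: score merges emission near 667 nm and signal to noise per printed spot across three slides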
# Chain of Follistatin-related protein 3 (Homo sapiens) (O95633 whole entry, looked up): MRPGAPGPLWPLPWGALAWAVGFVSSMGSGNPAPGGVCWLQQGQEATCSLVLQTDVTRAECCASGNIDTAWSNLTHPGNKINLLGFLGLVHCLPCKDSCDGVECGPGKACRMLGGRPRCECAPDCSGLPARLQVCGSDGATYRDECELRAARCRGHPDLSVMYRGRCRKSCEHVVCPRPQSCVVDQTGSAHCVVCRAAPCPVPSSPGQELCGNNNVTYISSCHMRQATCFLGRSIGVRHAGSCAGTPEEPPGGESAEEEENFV
# [19] = target: Dickkopf-related protein 1 (Homo sapiens) (UniProt O94907); experiment: DKK1 binders on small-molecule microarrays, primary screen, biochemical, small-molecule microarray, 635 nm fluorescence scan (AID 1106); settings: DKK1 binding, higher = more signal;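 also: score merges emission near 667 nm with signal to noise over three replicate slides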
# Chain of Dickkopf-related protein 1 (Homo sapiens) (O94907 whole entry, looked up): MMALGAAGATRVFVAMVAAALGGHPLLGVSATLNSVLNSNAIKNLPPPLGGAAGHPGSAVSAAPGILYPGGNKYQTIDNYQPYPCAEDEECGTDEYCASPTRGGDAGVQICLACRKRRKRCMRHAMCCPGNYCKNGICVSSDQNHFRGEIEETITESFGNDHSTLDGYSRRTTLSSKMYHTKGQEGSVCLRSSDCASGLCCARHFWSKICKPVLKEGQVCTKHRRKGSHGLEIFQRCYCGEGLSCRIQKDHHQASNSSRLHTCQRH
# [20] = system: Inhibin beta A chain (activin A); experiment: INHBA (activin A) binders on microarrays, primary screen, biochemical, small-molecule microarray, 635 nm fluorescence scan (AID 1107); settings: small-molecule microarray binding, higher = more signal;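 also: mouse activin A protein probed at 4.33 µg/mL on printed slides; score merges bound-protein fluorescence near 667 nm with spot signal-to-noise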
Structure (SMILES),composite z-score [1],z-score [2],z-score [3],z-score [4],composite z-score [5],z-score [6],composite z-score [7],composite z-score [8],composite z-score [9],composite z-score [10],composite z-score [11],composite z-score [12],composite z-score [13],z-score [14],composite z-score [15],composite z-score [16],composite z-score [17],composite z-score [18],composite z-score [19],composite z-score [20]
COCCOC(=O)N1C(=O)[C@@]2(c3cc(C#CC4(O)CCCCCC4)ccc31)[C@H](C(=O)NC[C@H](O)c1ccccc1)[C@H]1C(=O)O[C@H](c3ccccc3)[C@H](c3ccccc3)N1[C@@H]2c1ccc(O)cc1,1.48,0.295 (inactive),0.956 (inactive),0.927 (inactive),2.49,1.43 (inactive),-0.0289,0.3,0.871,-0.0703,1.36,0.203,0.316,0.209 (inactive),0.779,1.29,-0.0406,0.334,-0.0026,0.386
CCCC[C@@H](O)C1=C(COC)Cn2c(=O)n(-c3ccccc3)c(=O)n2[C@H]1CO,-0.0379,-1.48 (inactive),-1.13 (inactive),-0.721 (inactive),-0.0333,2.84 (inactive),-0.246,-0.102,-0.62,-0.203,-0.0092,-0.399,-0.318,-0.446 (inactive),0.035,0.0617,-0.464,-0.0013,-0.184,0.749
[N-]=[N+]=Nc1ccccc1[C@@H]1OC(c2ccc(OCCCO)cc2)=N[C@]1(Cc1ccccc1)C(N)=O,-0.0138,0.622 (inactive),-1.21 (inactive),-0.026 (inactive),2.04,1.74 (inactive),0.0529,-0.231,0.383,0.224,0.807,0.818,0.578,0.336 (inactive),-0.121,-0.235,-0.236,-0.294,-0.205,0.982
N#Cc1ccc(C(O)C2C=CC3C(=O)NC(=O)C3N2Nc2ccccn2)cc1 (stereo not given),0.312,-1.4 (inactive),0.811 (inactive),-0.657 (inactive),1.4,-0.195 (inactive),-0.147,-0.14,-0.124,-0.0594,0.348,-0.164,0.425,-0.785 (inactive),0.0221,0.137,0.362,-0.193,0.0057,0.921
CCCCN1CC=CC23O[C@@H]4/C=C\CCC(C)OC(=O)C4[C@H]2C(=O)N(C(C)CO)[C@@H]3C1=O (stereo not given in full),-1.58,0.324 (inactive),-0.944 (inactive),0.316 (inactive),-1.13,-0.182 (inactive),-0.317,-0.422,-0.878,-0.401,0.356,-0.463,-0.471,1.07 (inactive),-0.816,-0.937,-0.659,-0.719,-0.127,1.19
COCCOC(=O)N1C(=O)[C@@]2(c3cc(C#CC4=CCCCC4)ccc31)[C@H](C(=O)N1CCc3cc(OC)c(OC)cc3C1)[C@H]1C(=O)O[C@H](c3ccccc3)[C@H](c3ccccc3)N1[C@@H]2c1ccc(O)cc1,1.5,1.68 (inactive),0.94 (inactive),2.7 (inactive),2.68,0.951 (inactive),1.08,0.552,1.16,0.657,1.04,0.26,-0.0061,-0.258 (inactive),0.438,1.12,1.32,0.583,0.391,0.732
